Screening results as filed in PubChem BioAssay.
In the library only some 7.3% were active in any assay of this set; here they are far more common.
Rab9 prom act – activates the Rab9 promoter. Huh7 Rab9 promoter-luciferase reporter, luminescence, 24 h. AID 485297. 2.8% of 320,000 active. Potency, µM (top dose mostly 9.22 µM), for inactives: at the highest dose activation, negative = inhibition, most hits filed as activators; note: % of control where 0% means no effect; nearly all actives have a fitted effect of over 60% in size
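Cells were plated at 1500 per well in reduced-serum medium with 10% FBS and left 2 h. Compound in DMSO was then added for 24 h at 37 °C. Reporter signal was read by luminescence after 10 min with luciferase detection reagent.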
p53 reactivator – re-activators of mutant p53; Potency, µM (top dose mostly 92.2 µM), without a hit: top-dose activity change, positive = activation, usual class: activators; AID 504706; 0.063% of 320,000 active; H1299 p53-A138V BP100-luciferase reporter, luminescence, 24 h; note: % of control where 0% means no effect; nearly all actives have a fitted effect of over 45% in size
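p53-null H1299 cells stably carrying temperature-sensitive p53-A138V and a BP100-luciferase reporter were pinned with compounds (4-point, 1:5 series) and held 24 hrs at 37 deg C. Luminescence was read 10 min after detection reagent.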
FLuc modulator – counter-screen for miR-21 project: firefly luciferase inhibitors or activators | AID 588342 | Potency, µM (top dose mostly 57.5 µM), without a hit: top-dose activity change, negative = inhibition, most hits filed as inhibitors | 6.9% of 360,000 active | purified FLuc, Km substrates, luminescence inhibition | P08659;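 note: plate controls were vehicle for no effect and reference inhibitor for full effect; nearly all actives have a fitted effect of over 55% in size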
Target sequence (P08659 whole entry, looked up): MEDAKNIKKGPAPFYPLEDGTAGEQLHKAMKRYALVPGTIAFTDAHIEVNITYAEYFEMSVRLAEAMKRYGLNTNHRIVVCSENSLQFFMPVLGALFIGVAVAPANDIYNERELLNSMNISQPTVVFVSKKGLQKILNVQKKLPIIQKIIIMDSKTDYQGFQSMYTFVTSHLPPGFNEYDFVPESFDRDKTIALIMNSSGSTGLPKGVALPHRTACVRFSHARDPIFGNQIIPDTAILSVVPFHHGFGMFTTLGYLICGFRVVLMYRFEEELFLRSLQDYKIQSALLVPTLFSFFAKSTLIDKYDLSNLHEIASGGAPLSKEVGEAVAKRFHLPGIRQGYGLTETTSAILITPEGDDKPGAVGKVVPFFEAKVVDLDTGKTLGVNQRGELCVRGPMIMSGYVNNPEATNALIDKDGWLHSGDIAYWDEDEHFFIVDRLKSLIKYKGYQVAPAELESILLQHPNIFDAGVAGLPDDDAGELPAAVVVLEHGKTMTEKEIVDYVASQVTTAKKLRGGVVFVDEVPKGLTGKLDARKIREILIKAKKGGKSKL
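Purified P. pyralis luciferase, 10 nM final, with Km-level 10 uM D-luciferin and 10 uM ATP in 50 mM Tris acetate pH 7.5, 10 mM Mg acetate, 0.01% Tween-20, 0.05% BSA; 6-point qHTS titration about 60 µM downward; luminescence read.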
ELG1 genotox – induces genotoxicity in HEK293T cells with luciferase-tagged ELG1; HEK293T ELG1-luciferase reporter, luminescence, 16 h; Potency, µM (top dose mostly 46 µM), inactives show at the highest dose activity change, positive = activation, usual class: activators; 1.3% of 330,000 active; AID 504466; note: % of control where 0% means no effect; nearly all actives have a fitted effect of over 60% in size
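Quantitative HTS format in 1536-well plates. HEK293T ELG1-luciferase reporter cells receive test compound and are incubated 16 hr at 37 °C, 5% CO2; ONE-Glo added, 30 min room temperature, then luminescence read.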
SMN2 splice up – increases expression of the SMN2 splice variant. HEK293 SMN2-luciferase splicing reporter, luminescence, 30-36 h. Potency, µM (titrated, usually from 46.1 µM), without a hit: at the top dose activity change, positive = activation, usual class: activators. 2.8% of 210,000 active. AID 1458; note: % of control where 0% means no effect; nearly all actives have a fitted effect of over 55% in size
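qHTS luciferase splicing reporter: luminescence rises when SMN2 exon 7 is included in transfected HEK293 cells. Compound exposure lasted 30-36 h at 37C, with 4.5 mM final sodium butyrate as control, followed by a ONE-Glo read.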
NPC1 prom act – activates the NPC1 promoter; Huh7 NPC1 promoter luciferase reporter, 24 h; Potency, µM (doses to about 9.22 µM), inactives show at the highest dose activation, most hits filed as activators; 2.4% of 320,000 active; note: % of control where 0% means no effect; nearly all actives have a fitted effect of over 60% in size
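Quantitative HTS used a cell-based reporter: Huh7 cells stably bearing the NPC1 promoter upstream of luciferase were treated with compounds for 24 h, and promoter activation was read as luminescence.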
An asterisk follows results filed as active; ? = inconclusive; . = not tested or not shown; [ ] = remark or other dose. Calls come from the whole dose curve; as a rule, active = well fitted curve in the direction sought with a large enough effect; inconclusive = small, poorly fitted or top-dose-only effect, or another doubt; inactive = no such curve, though single readings can be large; an effect the other way counts as inactive or inconclusive. Potency is the fitted concentration of half-maximal effect.

SMILES	Rab9 prom act	p53 reactivator	FLuc modulator	ELG1 genotox	SMN2 splice up	NPC1 prom act
O=c1c2c(nc3cc(-c4ccccc4)[nH]n13)CCC2	?	?	6µM*	?	11µM*	2.8µM*
CCN(CC)c1ccc(/C=N/NC(=O)c2cc3ccccc3[nH]2)cc1	19%	-1%	12µM*	2%	.	3%
CCCc1ccc(/C=C2\C(=O)c3ccccc3C(O)=C2C(=O)OCC)cc1	2%	?	3.4µM*	?	10µM*	16%
COc1ccccc1NC(=O)C(Cc1ccccc1)NS(=O)(=O)c1ccc2c(c1)c(=O)n(C)c(=O)n2C (configuration not stated)	.	.	-6%	.	-6%	.
CN(C)S(=O)(=O)c1cc(NC(=O)c2cc(=O)c3ccccc3o2)ccc1Cl	?	24%	?	1%	.	21%
CN=c1scc(C)n1/N=C/c1cc(Br)c(O)c(OC)c1	26%	-5%	17µM*	2%	?	2%
COc1ccc(NC(=S)NC(=O)Cc2ccccc2)c(OC)c1	5%	.	-5%	0%	.	1%
COc1ccc(N2C(=O)C3C(C2=O)C2C=CC3C23CC3)c(OC)c1 (configuration not stated)	8%	?	13µM*	6%	-1%	-1%
COc1cc(/C=C2\C(=O)N(c3ccc(NC(C)=O)cc3)N=C2c2ccccc2)ccc1O	-6%	0%	17µM*	6%	5%	-1%
Cc1cc(NC(=O)CSc2nc3c(cc2C#N)CCC3)no1	0.5µM*	?	?	4.1µM*	.	0.5µM*
Cc1ccc(C)c(NC(=O)C2CC3CCC2C3)c1 (configuration not stated)	10%	-2%	?	5%	.	12%
Nc1ccc2nn(-c3cccc4ccccc34)nc2c1	12%	-5%	19µM*	7%	-3%	8%
Cc1cccnc1NC(=O)c1ccc2c(c1)OCO2	3%	19%	-22%	11%	.	-1%
COCn1c(-c2ccc(OC)cc2)nc2ccccc21	2.5µM*	?	6µM*	?	14µM*	?
COc1cc(C(=O)N/N=C(\C)c2ccccn2)cc(OC)c1OC	4%	1%	7%	6%	.	-3%
Cc1ccccc1-c1cc2nccc(-c3cc(Cl)ccc3O)n2n1	.	.	-2%	.	3%	.
O=C(Nc1ccc2c(c1)OCCO2)c1ccc(Cl)c([N+](=O)[O-])c1	-1%	?	?	?	18µM*	-3%
O=C(c1ccncc1)N1CCC[C@@]2(CCN(Cc3ccncc3)C2)C1	.	.	.	.	-7%	.
CC(C)(C)OC(=O)N/N=C\c1ccc([N+](=O)[O-])s1	17%	?	27µM*	5%	-55%	23%
Nc1nc(NC(=O)c2cccs2)nn1-c1ccccc1	2.5µM*	9%	17µM*	?	11µM*	2.8µM*
CCOC(=O)N1CCN(C(=O)c2cc(-c3ccc(OCC)cc3)nc3ccccc23)CC1	?	?	0.21µM*	0%	13µM*	23%
N/C(=N\OC(=O)c1ccc([N+](=O)[O-])cc1)c1ccc(Br)cc1	3%	27%	?	?	.	8%
O=C(N/N=C/c1ccc(Cl)cc1Cl)c1cccc(F)c1	2µM*	?	3.4µM*	?	?	1.8µM*
O=C(Nc1cnn(C23CC4CC(CC(C4)C2)C3)c1)c1cnn2cccnc12	0.45µM*	?	2.1µM*	?	.	0.56µM*
Cc1cc(C)n(-c2nc(C)c(C)c(=O)n2CC(=O)Nc2ccc(Cl)c(Cl)c2)n1	.	.	2%	.	.	.
SMILES	Rab9 prom act	p53 reactivator	FLuc modulator	ELG1 genotox	SMN2 splice up	NPC1 prom act
CC1C=CCC2C(=O)N(c3cccc(C(=O)N4CCN(c5ccc(F)cc5)CC4)c3)C(=O)C12 (configuration not stated)	3.2µM*	23%	12µM*	?	?	2.8µM*
CSc1nnc(-c2ccco2)c(-c2ccco2)n1	7%	?	?	3%	?	0%
Cc1ccc(N2CC(NC(=O)C3CCCC3)CC2=O)cc1 (configuration not stated)	.	.	-4%	.	.	.
CCOC(=O)N/N=C/c1cc(C)n(-c2cccc3ccccc23)c1C	0%	1%	?	-1%	8%	-1%
COc1ccccc1C(=O)N(CCC1CCCN1C)c1nc2ccccc2s1 (configuration not stated)	-4%	11%	4.8µM*	?	-14%	-3%
C=CCN=C1NN=C(c2cc(C)n(CCOC)c2C)CS1	-21%	-7%	0.38µM*	-8%	-73%	-16%
O=C(Nc1ccc(CN2CCOCC2)cc1)c1cccs1	3.2µM*	?	12µM*	?	13µM*	?
CC[C@H]1C2=C3C(CC[C@H]4C(OC)OC[C@](C)([C@@H]34)N(C(=O)OC(C)(C)C)C2)C(CO)C1CO (some centres not stated)	.	.	.	.	-7%	.
CCOC(=O)N/N=C\c1ccc(OC/C=C/c2ccccc2)c(OC)c1	8%	-15%	12µM*	-6%	.	3%
Cc1nn(C(=O)c2ccccc2)c(C)c1Sc1ccc(Cl)cc1	.	.	-6%	.	-10%	.
CC1(C)CCC(=O)N[C@H]1CC(=O)C[C@H]1NC(=O)CCC1(C)C	.	.	.	.	-7%[9.22 µM]	.
CC(=O)Oc1ccc(C)cc1-n1nc2ccccc2n1	4.5µM*	?	21µM*	?	?	2.8µM*
Cc1ccc(C)c(N2CCN(C(=O)c3cnc4c(-c5ccccc5)c(C)nn4c3C)CC2)c1	.	.	-13%	.	.	.
O=C(COC(=O)c1cccnc1Cl)c1cccc(Cl)c1	17%	1%	13µM*	11%	-4%	2%
CCCCN(C)C(=O)C1CCCN(c2ncnc3onc(C)c23)C1 (configuration not stated)	.	.	-1%	.	.	.
Cc1ccc(NC(=O)N2CCCc3ccccc32)cc1	17%	7%	?	7%	.	11%
CCOc1ccc(/C=N/OCC(=O)Nc2ccc3c(c2)OCO3)cc1	1%	2%	?	3%	-7%	-2%
Cc1ccccc1OCCCn1c(CO)nc2ccccc21	5%	10%	15µM*	-6%	4%	1%
Cc1cc(C(=O)N/N=C/c2ccc3ccccc3c2)n[nH]1	26%	14%	?	?	.	-4%
NC(=O)c1ccc(NC(=O)c2ccc(CN3CCOCC3)cc2)cc1	-1%	0%	-18%	18%	22%	15%
CCOc1ccccc1C(=O)Nc1cc(-c2nc3cccnc3s2)ccc1C	.	.	9.5µM*	.	.	.
CCCc1cc(=O)oc2c3c(ccc12)OCN(Cc1ccc(OC)cc1)C3	.	.	2%	.	.	.
CC(C)CNC(=O)C1C2C=CC(C2)C1C(=O)O (configuration not stated)	-2%	-1%	-1%	5%	-1%	0%
